Values joined by “and” are separate entries in the source; they are usually repeats but may differ in a detail not shown here. Equal values may be shown once. Active and inactive are the calls of the source. No rule for the calls is given here.
Tests used:
[1] = liver-stage malaria parasite load reduction – cell-based, known kinase inhibitor set, luminescence, hepatoma host viability (AID 624392); details: Plasmodium liver stage in hepatoma cells, luciferase luminescence, concentration not given here; liver cell % of control: measured here: host liver cell viability; parasite % of control: stronger effect = lower value;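 also: infected cells incubated roughly two days before readout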
[2] = altered dexamethasone sensitivity, NF-kB reporter, cell-based, luciferase, IL-1B stimulus (AID 624486); details: IL-1B + dexamethasone, luminescence; percent of negative control (+Dex): actives lie on both sides, concentration not given here; z-score: measured here: IL-1B alone, no Dex;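 as to percent of negative control (+Dex): 100% = mean signal of vehicle control wells on the plate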
[3] = target: Cellular tumor antigen p53 (Homo sapiens) (UniProt P04637); assay: GFP-p53 level modulators in HPV16+ cells – imaging, known kinase inhibitor set, EGFP/DsRed ratio (AID 1053116); details: GFP-p53 stability, stronger effect = higher value; EGFP object count: measured here: GFP-p53 positive objects count;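 also: cells exposed to compounds for 24 h at 37 °C before reading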
[4] = inducers of IRF3 signaling, differentiated THP-1 – cell-based, PMA-stimulated THP-1, luminescence (AID 1053176); details: PMA-differentiated THP-1, IRF3 reporter luminescence; stronger effect = higher value

Chain of Cellular tumor antigen p53 (Homo sapiens) (P04637 whole entry, looked up): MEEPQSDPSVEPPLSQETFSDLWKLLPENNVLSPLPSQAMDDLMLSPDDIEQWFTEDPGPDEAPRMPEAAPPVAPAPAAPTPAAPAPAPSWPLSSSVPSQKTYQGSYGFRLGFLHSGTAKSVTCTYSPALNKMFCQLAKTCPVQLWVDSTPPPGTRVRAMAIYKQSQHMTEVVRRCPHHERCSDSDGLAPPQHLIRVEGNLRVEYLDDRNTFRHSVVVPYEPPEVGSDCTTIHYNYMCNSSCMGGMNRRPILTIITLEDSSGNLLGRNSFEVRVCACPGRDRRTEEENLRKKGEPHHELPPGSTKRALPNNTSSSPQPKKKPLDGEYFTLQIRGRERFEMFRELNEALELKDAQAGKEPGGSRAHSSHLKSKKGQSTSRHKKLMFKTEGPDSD

Row | SMILES | liver cell % of control [1] | parasite % of control [1] | percent of negative control (+Dex) [2] | z-score [2] | EGFP object count [3] | EGFP/DsRed ratio [3] | fraction signal [4]
1 | Nc1c(C(=O)c2ccc(C#CCN3CCOCC3)cc2)cnn1-c1ccc(F)cc1 | 110% | 75.7% (inactive) | 106% (inactive) | 1.64 | 4.5 | 0.119 (inactive) | 0.01 (inactive)
2 | COc1ccc(CCN=C2NC(=O)C(=Cc3ccc4ncccc4c3)S2)cc1 | 99.3% | 48.7% (inactive) | 100% (inactive) | 0.55 | 3 | 0.381 (inactive) | 0.001 (inactive)
3 | O=C1NC(=O)C(c2c[nH]c3ccccc23)C1c1c[nH]c2ccccc12 (stereo not given) | 102% | 41.2% (inactive) | 100% (inactive) | 0.125 | 2.5 | 0.0298 (inactive) | -0.0005 (inactive)
4 | CNCC1CCn2c(c(C3=C(c4cn(C)c5ccccc45)C(=O)NC3=O)c3ccccc32)C1 (stereo not given) | 101% | 45.7% (inactive) | 94.5% (inactive) | -0.52 | 1 | 0.0128 (inactive) | -0.0115 (inactive)
5 | O=C1NC(=NC(CO)Cc2ccccc2)SC1=Cc1ccc2ncccc2c1 (stereo not given) | 107% and 106% | 258% (inactive) and 60% (inactive) | 91.5% (inactive) and 102% (inactive) | -0.515 and 0.03 | 6.5 and 4 | 0.117 (inactive) and 0.195 (inactive) | -0.0075 (inactive) and -0.0115 (inactive)
6 | N=C1N=C(N)C(=Cc2ccc3ncccc3c2)S1 | 121% | 61.8% (inactive) | 98.5% (inactive) | 1.46 | 3.5 | 0.171 (inactive) | 0.006 (inactive)
7 | CC(=O)Nc1ccc2c(C3=C(c4cn(C)c5ccccc45)C(=O)NC3=O)cn(C)c2c1 | 83.1% | 16.4% (inactive) | 114% (inactive) | -1.25 | 61.5 | 0.596 (active) | -0.009 (inactive)
8 | COc1ccccc1C(=O)c1cnc(NC2CCN(S(C)(=O)=O)CC2)nc1N | 100% | 96.6% (inactive) | 85% (inactive) | -1.16 | 5 | 0.0796 (inactive) | 0.0015 (inactive)
9 | Cc1ccccc1-n1ncc(C(=O)c2ccccc2)c1N | 104% | 52.3% (inactive) | 120% (inactive) | 1.31 | 5 | 0.225 (inactive) | -0.0005 (inactive)
10 | CC(C)c1[nH]nc2c1N=C(c1ccccc1Cl)c1cc([N+](=O)[O-])ccc1N2 | 105% | 61.2% (inactive) | 108% (inactive) | 0.05 | 50.5 | 1.11 (active) | -0.0115 (inactive)
11 | O=C1NC(=NCc2ccccc2Br)SC1=Cc1ccc2ncccc2c1 | 130% | 32.9% (inactive) | 85.5% (inactive) | -0.56 | 8 | 0.253 (inactive) | -0.0095 (inactive)
12 | N#Cc1c(C(=O)c2ccccc2)cnn1-c1ccccc1 | 104% | 56.2% (inactive) | 106% (inactive) | 1.11 | 7 | 0.125 (inactive) | -0.007 (inactive)
13 | CC(O)CNc1cc(-c2[nH]c3cccnc3c2-c2ccc(F)cc2)ccn1 (stereo not given) | 229% | 13.2% (inactive) | 106% (inactive) | 0.42 | 4 | 0.042 (inactive) | 0.0055 (inactive)
14 | Cn1c(=O)c(Oc2ccc(F)cc2F)cc2cnc(NC(CO)CO)nc21 | 113% | 64.2% (inactive) | 108% (inactive) | 0.05 | 2.5 | 0.0637 (inactive) | 0.0035 (inactive)
15 | COc1cc[nH]c1C=C1C(=O)Nc2ccccc21 | 116% | 24.2% (inactive) | 148% (active) | 6.7 | 6 | 0.263 (inactive) | -0.02 (inactive)
16 | CC(=O)NC(Cc1ccc(OP(=O)(O)O)cc1)C(=O)NC1CCC(=O)N2CCCC(C(=O)NCc3ccccc3)N2C1=O (stereo not given) | 105% | 55% (inactive) | 102% (inactive) | 0.685 | 1.5 | 0.0487 (inactive) | -0.0115 (inactive)
17 | Cn1cc(C2=C(c3c4n(c5ccccc35)CCNC4)C(=O)NC2=O)c2ccccc21 | 79.3% | 40.6% (inactive) | 97.5% (inactive) | -0.32 | 25 | 0.0526 (inactive) | -0.007 (inactive)
18 | Cn1cc(C2=C(c3ccc(N)cc3)C(=O)NC2=O)c2ccccc21 | 135% | 32.1% (inactive) | 100% (inactive) | -0.99 | 28.5 | 0.493 (inactive) | -0.005 (inactive)
19 | Nc1c(C(=O)c2cccc(-c3cccnc3)c2)cnn1-c1ccc(F)cc1 | 219% | 7.92% (inactive) | 111% (inactive) | 0.475 | 3 | 0.0451 (inactive) | -0.005 (inactive)
20 | CON=C1NC(=O)C(=Cc2ccc3ncccc3c2)S1 | 89.4% | 71.6% (inactive) | 113% (inactive) | 2.23 | 3.5 | 0.0939 (inactive) | -0.005 (inactive)

Row | SMILES | liver cell % of control [1] | parasite % of control [1] | percent of negative control (+Dex) [2] | z-score [2] | EGFP object count [3] | EGFP/DsRed ratio [3] | fraction signal [4]
21 | N#Cc1ccc(C(=O)c2cnn(-c3ccc(F)cc3)c2N)cc1 | 103% | 59.8% (inactive) | 131% (active) | 1.97 | 13 | 0.456 (inactive) | 0.0095 (inactive)
22 | Cn1cc(C2=C(n3ccc4ccccc43)C(=O)NC2=O)c2ccccc21 | 130% | 37.7% (inactive) | 95.5% (inactive) | 0.125 | 4 | 0.178 (inactive) | -0.0025 (inactive)
23 | COc1cccc(C2=C(c3cn(C)c4ccc(Cl)cc34)C(=O)NC2=O)c1 | 197% | 11.6% (inactive) | 139% (inactive) | 0.245 | 13.5 | 0.277 (inactive) | -0.0075 (inactive)
24 | Cn1cc(C2=C(c3ccccc3C(F)(F)F)C(=O)NC2=O)c2ccccc21 | 149% | 31% (inactive) | 114% (inactive) | 0.1 | 32.5 | 0.646 (inactive) | 0.01 (inactive)
25 | CS(=O)(=O)CCc1cccc(C(=O)c2cnn(-c3ccc(F)cc3)c2N)c1 | 95.7% | 45.3% (inactive) | 102% (inactive) | 1.1 | 1.5 | 0.152 (inactive) | -0.0075 (inactive)
26 | CN1CC2Cc3c(C4=C(c5cn(C)c6ccccc56)C(=O)NC4=O)c4ccccc4n3CC2C1 (stereo not given) | 79.3% and 90.1% | 36.7% (inactive) and 27% (inactive) | 98.5% (inactive) | -0.62 and -0.215 | 2.5 and 3.5 | 0.0121 (inactive) and 0.0134 (inactive) | -0.005 (inactive) and -0.0135 (inactive)
27 | COc1ccc(O)c(C(=O)c2ccc(C(=O)NC3CCCNCC3NC(=O)c3ccncc3)cc2)c1F (stereo not given) | 115% | 83.5% (inactive) | 68.5% (active) | -3.04 | 10.5 | 0.105 (inactive) | 0.0035 (inactive)
28 | Cn1cc(C2=C(c3c[nH]c4ccccc34)C(=O)NC2=O)c2ccccc21 | 85.3% | 60.7% (inactive) | 101% (inactive) | -1.61 | 73 | 0.286 (inactive) | 0.0015 (inactive)
29 | Cn1c(=O)c(Oc2ccc(F)cc2)cc2cnc(NC3CCOCC3)nc21 | 106% | 64.1% (inactive) | 104% (inactive) | 0.86 | 3.5 | 0.251 (inactive) | -0.0055 (inactive)
30 | N#CCn1c(=O)c(Oc2ccc(F)cc2F)cc2cnc(NC3CCOCC3)nc21 | 96.2% | 58.4% (inactive) | 97% (inactive) | -0.11 | 2.5 | 0.064 (inactive) | -0.007 (inactive)
31 | O=C1NC(=NC2CC2c2ccccc2)SC1=Cc1ccc2ncccc2c1 (stereo not given) | 193% | 10.6% (inactive) | 64% (active) | -4.3 | 3 | 0.221 (inactive) | -0.0115 (inactive)
32 | Cn1cc(C2=C(c3cn(C)c4cc(N)ccc34)C(=O)NC2=O)c2ccccc21 | 85.5% | 26.4% (inactive) | 96% (inactive) | -2.26 | 41.5 | 0.462 (inactive) | -0.0115 (inactive)
33 | COc1ccc(C2=C(c3cn(C)c4ccccc34)C(=O)NC2=O)cc1 | 131% | 39.3% (inactive) | 108% (inactive) | -0.1 | 5.5 | 0.214 (inactive) | -0.0115 (inactive)
34 | CON=C(c1ccccc1)c1cnn(-c2ccccc2)c1N | 121% | 79.3% (inactive) | 98.5% (inactive) | 0.245 | 3.5 | 0.128 (inactive) | 0.0055 (inactive)
35 | Cc1ccccc1C1=C(c2cn(C)c3ccccc23)C(=O)NC1=O | 136% | 37% (inactive) | 96% (inactive) | -1.4 | 22 | 0.4 (inactive) | 0.0035 (inactive)
36 | O=c1[nH]c2nc(NC3CCOCC3)ncc2cc1Oc1ccc(F)cc1F | 94.5% | 56.1% (inactive) | 104% (inactive) | 0.61 | 2 | 0.08 (inactive) | -0.003 (inactive)
37 | CCc1c(C)nc2sc3c(N)ncnc3c2c1C | 221% | 5.86% (inactive) | 53.5% (active) | -4.42 | 3.5 | 0.129 (inactive) | -0.001 (inactive)
38 | Nc1c(C(=O)c2ccc(-c3cccnc3)cc2)cnn1-c1ccc(F)cc1 | 93.2% | 36.7% (inactive) | 112% (inactive) | 0.835 | 5.5 | 0.226 (inactive) | -0.0025 (inactive)
39 | Fc1ccc(-c2c(-c3ccncc3)[nH]c3nccnc23)cc1 | 183% | 30.2% (inactive) | 110% (inactive) | -0.915 | 4 | 0.101 (inactive) | -0.02 (inactive)
40 | CC(=O)NC(Cc1ccc(OP(=O)(O)O)cc1)C(=O)NC1CCC(=O)N2CCCC(C(=O)NCc3ccc(Cl)cc3)N2C1=O (stereo not given) | 96.1% | 45.1% (inactive) | 95.5% (inactive) | 0.05 | 3.5 | 0.276 (inactive) | -0.003 (inactive)

Reference: PubChem BioAssay
